One molecule from the supplement of paper PMC8728848 can be followed below.

Holding throughout (assay): glycan array binding signal (z-score within array); higher = stronger binding
What all share (conditions): glycan notation: IUPAC condensed, linker removed

One assay deals with Kdn(a2-3)Gal(b1-4)GlcNAc. The procedure, abridged:
(§1)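 Negative Z-scores can be read as non-binding. The Z-score is calculated within each array and then averaged across arrays of one protein sequence at different concentrations or buffers and across linkers. Arrays, 3228 in all, were curated from the Consortium for Functional Glycomics database and kept only where the protein sequence was available.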

Assay [1] deals with Kdn(a2-3)Gal(b1-4)[Fuc(a1-3)]GlcNAc. A digest of the protocol:
as §1

The target of assay [2] is Man(a1-2)Man(a1-2)Man(a1-3)Man. The procedure, abridged: as §1
The target in assay [3] is Man(a1-3)[Man(a1-6)]Man(b1-4)GlcNAc(b1-4)[Fuc(a1-6)]GlcNAc. The procedure, abridged:
as §1

Another assay deals with Neu5Ac(a2-3)Gal. The procedure, abridged: as §1
The target in assay [4] is Neu5Ac(a2-3)Gal(b1-4)GlcNAc(b1-2)[Neu5Ac(a2-3)Gal(b1-4)GlcNAc(b1-6)]Man(a1-6)[Neu5Ac(a2-3)Gal(b1-4)GlcNAc(b1-2)Man(a1-3)]Man(b1-4)GlcNAc(b1-4)GlcNAc. A digest of the protocol:
as §1

Assay [5] has as its target Neu5Ac(a2-3)Gal(b1-4)GlcNAc(b1-3)Gal(b1-4)GlcNAc. The procedure, abridged:
as §1

In assay [6] the target is Neu5Ac(a2-3)Gal(b1-4)GlcNAc(b1-3)Gal(b1-4)GlcNAc(b1-2)Man(a1-3)[Neu5Ac(a2-3)Gal(b1-4)GlcNAc(b1-3)Gal(b1-4)GlcNAc(b1-2)Man(a1-6)]Man(b1-4)GlcNAc(b1-4)GlcNAc. The procedure, abridged: as §1
Assay [7] addresses Neu5Ac(a2-3)Gal(b1-4)[Fuc(a1-3)]GlcNAc(b1-2)Man. A digest of the protocol:
as §1

The next assay has as its target Neu5Ac(a2-3)GalNAc. A digest of the protocol: as §1
Assay [8] addresses Neu5Ac(a2-6)Gal(b1-4)GlcNAc. The procedure, abridged:
as §1

Assay [9] addresses Neu5Ac(a2-6)Gal(b1-4)GlcNAc(b1-2)Man(a1-6)Man(b1-4)GlcNAc(b1-4)GlcNAc. A digest of the protocol: as §1
Assay [10] has as its target Neu5Ac(a2-6)Gal(b1-4)GlcNAc(b1-2)Man(a1-6)[Man(a1-3)]Man(b1-4)GlcNAc(b1-4)GlcNAc. A digest of the protocol:
as §1

The target of assay [11] is Neu5Ac(a2-6)Gal(b1-4)GlcNAc(b1-3)Gal(b1-4)[Fuc(a1-3)]GlcNAc(b1-3)Gal(b1-4)[Fuc(a1-3)]GlcNAc. A digest of the protocol:
as §1

Assay [12] concerns the target Neu5Ac(a2-8)Neu5Ac(a2-8)Neu5Ac. A digest of the protocol: as §1
Assay [13] concerns the target Neu5Ac9Ac(a2-3)Gal(b1-3)GlcNAc. The procedure, abridged: as §1
The target in assay [14] is Neu5Ac9Ac(a2-6)Gal(b1-4)GlcNAc. A digest of the protocol: as §1
The target in the next assay is Neu5Gc(a2-3)Gal(b1-4)Glc. A digest of the protocol:
as §1

About 410 targets per protein were measured; listed, in parts, are those with the strongest signals and a random draw of the rest.

B1: FliD (Clostridium difficile) (protein)
chain: MSSISPVRVTGLSGNFDMEGIIEASMIRDKEKVNKAKQDQQIVKWKQEIYRDIIKESKNLYDKYLNGDSPNSITNKKAYSATRITSSDESIIVAKGSAGAEKINYQFAVSQMAEPAKVTIKLNSSDPIVQQFPPNASGASSLNIGGVNIPISEQDTTSTIVSKINSLCADNDIRASYSEMTGELIISRKQTGSSSDIDLKVIGNDSLAGQIASDNGITFTTDASGTKSAVVYGKNLEADVTDDQGRVTHISKEQNSFKIDNIDYNVNSKGSAKLVSVTDTEEATKNMKAFVDDYNALMDKVYGLVTTKKSKDYPPLTDEQKDDMTTEEIEKWEKKAKEGILRNDDELRAFVEDIQSMFFGDADTIIALRKLGISEHENYNKKGQISFNADTFSKALIDDSDKVYKALAGYSSNYDDKGMFEKLKKIVFEYSGSSASKLTKKAGMENSSSASQNVYSKQIAEQERNISRLVEKMNDKEKRLYAKYSALESLLNKYSSQMNYFSQAQGN
On to B1, for which the “glycan array binding signal (z-score)” value in the assay with Kdn(a2-3)Gal(b1-4)GlcNAc was -0.204; in [1], 0.919; in [2], -0.247; in assay [3], -0.274; in the assay with Neu5Ac(a2-3)Gal, -0.168; in assay [4], -0.056. The “glycan array binding signal (z-score)” value in assay [5] was -0.084; in assay [6] it was -0.025; in assay [7], -0.222; in the assay with Neu5Ac(a2-3)GalNAc, 1.09; in assay [8] it was -0.197; in [9], -0.179. In addition, the “glycan array binding signal (z-score)” value in [10] is -0.197; in assay [11], -0.193; in [12] it was -0.239; in [13], 0.957; in assay [14], -0.19; with Neu5Gc(a2-3)Gal(b1-4)Glc, -0.194.
